Test systems include NCI-H23 lung; NCI-H522 lung; MALME-3M melanoma; MDA-MB-231 breast; M14 melanoma; UACC-62 melanoma; LOX IMVI melanoma; SK-MEL-28 melanoma; SR leukemia; OVCAR-8 ovarian; OVCAR-5 ovarian; OVCAR-4 ovarian; SK-OV-3 ovarian; IGROV1 ovarian; HS 578T breast; T-47D breast; SW-620 colon; MCF7 breast; HCT-116 colon; KM12 colon.
Test in all cases: NCI-60 one-dose screen, 48 h (100 = growth as untreated, 0 = no growth, -100 = all killed)
What all share (conditions): 10 µM

“And” between values parts separate entries of the source, which are not always exact repeats. Equal entries are not always repeated. The panel holds about 83,000 compounds, 20% with a hit somewhere; the sample as a whole holds those more often.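 Each cell line was grown in a 96-well plate and treated with one concentration of compound for 48 hours. Values below 10 were considered active.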 The source made the active and inactive calls.

For `C/C=C/CC(C)C(O)[C@H](NC(=O)[C@@H]1CCCN1C(=O)C(C)(C)NC(=O)CCCCCCCCC)C(=O)N[C@@](C)(CC)C(=O)N[C@@H](CCC(N)=O)C(=O)N[C@H](CCC(N)=O)C(=O)NC(C)(C)C(=O)N[C@@](C)(CC)C(=O)N[C@@H](CCC(N)=O)C(=O)N[C@H](CC(C)C)C(=O)N[C@H](CO)CC(C)C` (stereo not given in full), the growth with NCI-H23 lung was 105% (inactive) and -48.3% (active); with NCI-H522 lung it was 101% (inactive) and -77.6% (active); in the test on MALME-3M melanoma, 93.8% (inactive) and -92.9% (active); in the test on MDA-MB-231 breast, 106% (inactive) and -96.8% (active); with M14 melanoma, 100% (inactive) and -67.5% (active); in the test on UACC-62 melanoma, 96% (inactive) and -96.8% (active). Moreover, the growth with LOX IMVI melanoma was 101% (inactive) and -88.2% (active); with SK-MEL-28 melanoma, 104% (inactive) and -100% (active); in the test with SR leukemia, 92% (inactive) and 11.3% (inactive); in the test on OVCAR-8 ovarian, 99.4% (inactive) and -48.6% (active); in the test with OVCAR-5 ovarian, 106% (inactive) and -64.3% (active); in the test on OVCAR-4 ovarian, 106% (inactive) and 19.2% (inactive). Moreover, the growth in the test on SK-OV-3 ovarian is 111% (inactive) and -11.2% (active); in the test with IGROV1 ovarian it was 106% (inactive) and -23.2% (active); with HS 578T breast, 109% (inactive) and -71.9% (active); with T-47D breast it was 95.9% (inactive) and -31.3% (active); in the test on SW-620 colon, 99.1% (inactive) and 3.5% (active); in the test on MCF7 breast, 96.1% (inactive) and -68.2% (active). Besides, the growth in the test with HCT-116 colon is 102% (inactive) and 0.686% (active); in the test with KM12 colon, 108% (inactive) and -60.9% (active).

Source of the values: PubChem BioAssay (NCI).
